Test results from ChEMBL document CHEMBL2218924, “A broad activity screen in support of a chemogenomic map for kinase signalling research and drug discovery” (Biochem J, 2013).

What follows are molecules tested against PAS domain-containing serine/threonine-protein kinase (Homo sapiens) (UniProt Q96RG2). Details: at 1 µM.
Chain of PAS domain-containing serine/threonine-protein kinase (Homo sapiens) (Q96RG2 whole entry, the tested form may be a part): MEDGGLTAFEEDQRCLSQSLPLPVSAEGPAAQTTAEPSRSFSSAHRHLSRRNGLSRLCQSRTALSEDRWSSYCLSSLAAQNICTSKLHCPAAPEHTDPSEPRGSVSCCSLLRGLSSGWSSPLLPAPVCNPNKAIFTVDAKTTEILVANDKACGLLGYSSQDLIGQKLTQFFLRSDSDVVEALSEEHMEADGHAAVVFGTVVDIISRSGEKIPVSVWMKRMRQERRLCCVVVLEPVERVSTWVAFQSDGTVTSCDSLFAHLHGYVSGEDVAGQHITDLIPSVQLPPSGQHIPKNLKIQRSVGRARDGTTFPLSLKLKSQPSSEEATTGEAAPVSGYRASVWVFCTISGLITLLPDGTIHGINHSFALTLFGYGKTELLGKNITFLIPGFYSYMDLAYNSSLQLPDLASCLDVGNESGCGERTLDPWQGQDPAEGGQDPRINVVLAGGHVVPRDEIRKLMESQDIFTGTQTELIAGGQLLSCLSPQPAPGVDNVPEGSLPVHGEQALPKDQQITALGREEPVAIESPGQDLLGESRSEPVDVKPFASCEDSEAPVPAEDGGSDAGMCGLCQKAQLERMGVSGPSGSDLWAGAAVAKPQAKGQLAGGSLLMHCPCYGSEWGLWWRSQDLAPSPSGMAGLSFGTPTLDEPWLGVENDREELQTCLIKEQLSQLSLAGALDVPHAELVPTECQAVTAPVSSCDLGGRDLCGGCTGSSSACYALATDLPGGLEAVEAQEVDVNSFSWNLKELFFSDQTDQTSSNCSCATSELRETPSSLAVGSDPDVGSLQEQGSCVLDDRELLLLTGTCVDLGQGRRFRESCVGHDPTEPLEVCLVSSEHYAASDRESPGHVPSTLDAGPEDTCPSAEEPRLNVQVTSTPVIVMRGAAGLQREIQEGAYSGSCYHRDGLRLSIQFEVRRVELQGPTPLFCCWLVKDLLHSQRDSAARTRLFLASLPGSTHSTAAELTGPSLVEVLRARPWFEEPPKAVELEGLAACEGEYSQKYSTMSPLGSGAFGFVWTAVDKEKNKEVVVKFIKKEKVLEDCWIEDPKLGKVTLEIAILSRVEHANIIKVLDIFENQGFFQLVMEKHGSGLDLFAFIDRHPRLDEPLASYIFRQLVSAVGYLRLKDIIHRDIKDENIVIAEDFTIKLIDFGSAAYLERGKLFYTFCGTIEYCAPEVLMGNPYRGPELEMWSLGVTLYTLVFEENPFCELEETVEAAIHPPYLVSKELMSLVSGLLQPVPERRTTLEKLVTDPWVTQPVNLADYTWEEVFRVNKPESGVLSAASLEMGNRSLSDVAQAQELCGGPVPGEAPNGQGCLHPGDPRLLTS

SMILES	residual activity
O=C1Nc2ccccc2/C1=C\c1c(Cl)[nH]c2ccccc12	99%
CCOc1cc2ncnc(Nc3cccc(Br)c3)c2cc1OCC	79%
CC[n+]1c(/C=C/N(C)c2ccccc2)n(-c2ccccc2)c2ccc(-c3nc4ccccc4s3)cc21	80%
COc1cc2ncnc(Nc3ccc(Oc4ccccc4)cc3)c2cc1OC	98%
O=C(Nc1cccc(Nc2nccc(Nc3cccc(C(F)(F)F)c3)n2)c1)C1CC1	75%
CCN(CC)CCCCN1c2ccccc2Oc2ccc(Cl)cc21	88%
O=c1c2ccccc2[nH]c(=S)n1CCN1CCC(=C(c2ccc(F)cc2)c2ccc(F)cc2)CC1	85%
CN([C@@H](Cc1ccc(OS(=O)(=O)c2cccc3cnccc23)cc1)C(=O)N1CCN(c2ccccc2)CC1)S(=O)(=O)c1cccc2cnccc12	79%
CC(C)n1cnc2/c(=N/c3cccc(Cl)c3)nc(NCCO)[nH]c21	113%
Cc1ccc(S(=O)(=O)/C=C/C#N)cc1	82%
N#Cc1cnc2cnc(NCc3cccnc3)cc2c1Nc1ccc(F)c(Cl)c1	80%
CC(C)N(CCC(=O)c1ccc2ccccc2c1)Cc1ccccc1	126%
Cn1cnc2cc3c(Nc4cccc(Br)c4)ncnc3cc21	82%
Cc1nc(-c2ccccc2)c(-c2ccncc2)o1	128%
c1ccc(-c2n[nH]c3c2oc2ccccc23)cc1	130%
CN(C)CCCn1cc(C2=C(c3c[nH]c4ccccc34)C(=O)NC2=O)c2ccccc21	74%
O=S(=O)(c1cccc2cnccc12)N1CCCNCC1	83%
O=c1cc(N2CCNCC2)oc2c(-c3ccccc3)cccc12	148%
O=Nc1c(-c2c(O)[nH]c3ccccc23)[nH]c2ccccc12	112%

SMILES	residual activity
O=C1Nc2cc(Br)ccc2/C1=C1/Nc2ccccc2/C1=N\O	94%
Cc1cc(Nc2nc(-c3ccccc3)nc3ccccc23)n[nH]1	108%
COc1ccc(-c2cnc3c(-c4ccsc4)cnn3c2)cc1	138%
Oc1n[nH]c2nnc(-c3c(-c4ccccc4)nn4ccccc34)cc12	100%
N#C/C(=C\c1ccc(O)c(O)c1)C(=O)NCc1ccccc1	100%
CCCCc1c(-c2ccc(OC)cc2)[nH]c2nccnc12	102%
Cn1cc(/C=C2\C(=O)Nc3ccc(S(N)(=O)=O)cc32)c2ccccc21	97%
O=C1NC(=O)/C(=C/c2ccc3c(c2)OC(F)(F)O3)S1	81%
O=c1c(-c2ccc(F)cc2)c(-c2ccncc2)[nH]n1-c1ccc(Cl)cc1	135%
O=C1Nc2ccc(Br)cc2/C1=C\c1cc2c([nH]1)CCCC2	129%
O=C1c2ccccc2-[n+]2ccc3c([nH]c4ccccc43)c21	147%
CO[C@H]1[C@@H](OC)C[C@H](C)[C@@H](OC)C2=CC(=O)C=C(NC(=O)/C(C)=C/C=C/[C@H](OC)[C@@H](OC(N)=O)/C(C)=C/[C@@H]1C)C2=O	125%
c1ccc(-c2n[nH]cc2-c2ccnc3ccccc23)nc1	95%
O=C1C(Cl)=C(N2C(=O)CCC2=O)C(=O)c2ccccc21	100%
O=C1Nc2ccc(Cl)cc2/C1=C/c1cc(Cl)c(O)c(Cl)c1	111%
COc1ccc(CNc2nc(N(CCO)CCO)nc3c2ncn3C(C)C)cc1	117%
O=C(O)/C=C/c1cc(Br)c(Br)c(Br)c1Br	63%
Oc1c2ccccc2c2c3c(cccc13)N=N2	125%
O=C(O)c1ccc2c3c1cccc3c(=O)n1c3ccccc3nc21	111%
